Experimental data reported in the OligoGym collection.

Tests used:
Test in all cases: pooled miR-30 sensor sort-seq; sequence = guide strand
Conditions in all cases: shRNA
CDKN2B = biological target: CDKN2B
CEACAM7 = biological target: CEACAM7
CELA2A = biological target: CELA2A
CENPE = biological target: CENPE
Note: reference of the scale not given here.

## TGCGCAGGTACCCTGCAACGTC
CDKN2B
  sensor-assay potency score (higher = more potent): -1.43

## TCATCCTGTGTAGTCTGCCTGC
CDKN2B
  sensor-assay potency score (higher = more potent): -0.705

## ATATCTTTGTTCTCCACCGGAT
CEACAM7
  sensor-assay potency score (higher = more potent): -0.501

## TTAACTGAGAGCCACTAGTTAT
CDKN2B
  sensor-assay potency score (higher = more potent): -1.26

## TTCTTCACCGCCAACCACCCTA
CELA2A
  sensor-assay potency score (higher = more potent): -0.855

## TTTGTCAATAGTTTCCTGCTGC
CENPE
  sensor-assay potency score (higher = more potent): 0.514

## TTGAGTATCTATATTCATGTTA
CENPE
  sensor-assay potency score (higher = more potent): 0.243

## TAACGTTCTGGATCAGCAGGGT
CEACAM7
  sensor-assay potency score (higher = more potent): 0.257

## TGTGGTAGTAGTTGCAGCCGAG
CELA2A
  sensor-assay potency score (higher = more potent): -0.0375

## TTGTGGTAGTAGTTGCAGCCGA
CELA2A
  sensor-assay potency score (higher = more potent): -0.632

## TAGCTCTTGATGTAACATGAGG
CENPE
  sensor-assay potency score (higher = more potent): -1.24

## TTGAGTGTCTCCTCTACTCTTC
CENPE
  sensor-assay potency score (higher = more potent): -0.033

## TTATATTATTTTCCTTCTGTGA
CELA2A
  sensor-assay potency score (higher = more potent): -1.25

## TATTTCACACATTTTCTCCTGA
CENPE
  sensor-assay potency score (higher = more potent): 0.76

## TTATATTTTTTACATATCCTAT
CEACAM7
  sensor-assay potency score (higher = more potent): -0.681

## TTCTTTTATAACGTGTAGGGTA
CEACAM7
  sensor-assay potency score (higher = more potent): -0.399

## TTTTGATTTATCTAAATCCTTT
CENPE
  sensor-assay potency score (higher = more potent): -0.683

## TTGGTTGGAGTTCCAGTCCTTG
CELA2A
  sensor-assay potency score (higher = more potent): -0.732

## TTGTGTGGTAGGATTAACCTGG
CENPE
  sensor-assay potency score (higher = more potent): 0.117

## TTACTTGGTGGTTCTGTCGGTC
CENPE
  sensor-assay potency score (higher = more potent): 0.00856

## TTGAGAGTCTATGTATTCCTGT
CENPE
  sensor-assay potency score (higher = more potent): 0.505

## ATACTGGTTTTCACGCTGCTGC
CELA2A
  sensor-assay potency score (higher = more potent): -1.06

## TTGCAGCTGGAGATCACGCCAT
CELA2A
  sensor-assay potency score (higher = more potent): -0.881

## TATAATTCGATAGTTGGCATGC
CEACAM7
  sensor-assay potency score (higher = more potent): -0.121

## TAGAATTGTCTGGTTACTTCTT
CEACAM7
  sensor-assay potency score (higher = more potent): -0.107

## TACCACTTGCCATTGGAGCTGT
CELA2A
  sensor-assay potency score (higher = more potent): 0.0148

## TTCTTGAGTATCTATATTCATG
CENPE
  sensor-assay potency score (higher = more potent): -0.957

## TATCCTATAATTCGATAGTTGG
CEACAM7
  sensor-assay potency score (higher = more potent): -0.535

## TATCTTTGTTCTCCACCGGATT
CEACAM7
  sensor-assay potency score (higher = more potent): -1.29

## TAACACTCTCTAACATTTGTTG
CENPE
  sensor-assay potency score (higher = more potent): 0.0489
